Measurements from PubChem BioAssay (NCI).
Compounds without any hit were thinned out: in the full panel of roughly 83,000, 20% have a hit.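 Method: cells in 96-well plates; compound added at one concentration; 48 h incubation; percent growth measured; values under 10 scored active.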 The source made the active and inactive calls.

These compounds were tested on MDA-MB-468 breast (assay: NCI-60 one-dose screen, 48 h (100 = growth as untreated, 0 = no growth, -100 = all killed)). Settings: 10 µM unless noted.
`O=c1oc2c(cnc3ccccc32)cc1-c1cccs1` was tested, and the growth was 107% (inactive). In the case of `COc1cc(C2CC(c3ccc(Nc4nc(NCCO)nc(N5CCOCC5)n4)cc3)=NN2c2cc(Cl)cc(Cl)c2)cc(OC)c1OC` (stereo not given), the growth was 64% (inactive). In the case of `CC/C=C\C[C@H](O)C/C=C1/C(=O)C=C[C@@H]1C/C=C\CCCC(=O)OC`, the growth was 3% (active). In the case of `O=C1c2c(c3c4cc(F)ccc4oc3c3[nH]c4ccccc4c23)C(=O)N1O`, the growth was -5.83% (active). With `O=C1C=CC(=CC=C2C=CN(CCCCCCCCCCCO)C=C2)C=C1` the growth was -37.4% (active). In the case of `CSc1nc2c(c(=O)[nH]1)N=C1c3ccccc3C(=O)C1C(c1ccc(F)cc1)N2` (stereo not given), the growth was 21.7% (inactive). `CC(C)(C)c1nn(-c2ccccc2)c2c1COCN2Cc1ccc(Cl)cc1` was tested, and the growth was 89% (inactive). With `CC(=O)C(C)Cc1cc2c(cc1C)C(C)(C)CCC2(C)C` (stereo not given) the growth was 97.6% (inactive). In the case of `CCOC(=O)c1cnn(-c2ccc(S(N)(=O)=O)cc2)c1N`, the growth was 94.7% (inactive). For `Fc1ccc(-c2nc(Nc3ccc(-c4nc5ccccc5[nH]4)cc3)nc(N3CCOCC3)n2)cc1`, the growth was -84% (active). `CC(C)NC(=O)OCC#CCOC(=O)NC(C)C` was tested, and the growth was 99.9% (inactive). `COc1ccc2[nH]cc(-c3nc(-c4c[nH]c5ncccc45)cs3)c2c1` was tested, and the growth was 39.1% (inactive). `COC(=O)c1cc2c(=O)[nH]cc3c2c(n1)CCC3` was tested, and the growth was 97.7% (inactive). With `Cc1ccc(NC(C(=O)c2ccccc2)c2ccccc2)cc1` (stereo not given) the growth was 8.06% (active). `COc1cccc(CCN2C(=O)CCC3=C2CCC3=O)c1` was tested, and the growth was 103% (inactive). With `COc1cc(NCCCCC(C)N)c2nccc(C)c2c1` (stereo not given) the growth was 10.6% (inactive). With `COc1cc(C2CC(c3ccc(Nc4nc(NCCO)nc(Nc5ccc(Cl)cc5)n4)cc3)=Nc3c(N)nc(N)nc3N2)cc(OC)c1OC` (stereo not given) the growth was 58.6% (inactive). In the case of `C[C@@H]1CCC2=C(CCC[C@]2(C)C(=O)O)[C@@]1(C)CCc1ccoc1`, the growth was 95.4% (inactive). In the case of `CCOC(=O)c1ccc(Nc2ncnc3ccc(NC(=O)c4ccccc4)cc23)cc1`, the growth was 88.9% (inactive). `COc1cccc(-c2nn(-c3ccccc3)cc2-c2ccnc(NCCNC(=O)Nc3ccc(Cl)c(Cl)c3)c2)c1` was tested, and the growth was -17.4% (active). With `CCOC(=O)c1cc2c(n1C)-c1nc(NC(C)=O)sc1CCC2` the growth was 79.8% (inactive). `CNC(=O)c1cc(Oc2ccc3c(c2)sc2nc(-c4ccc(NC(C)=O)cc4)cn23)ccn1` was tested, and the growth was 86.3% (inactive). `S=C1CCCC(=S)N1` was tested, and the growth was 100% (inactive). With `N#C/C(=C\c1ccc(-c2ccc(Cl)cc2)o1)c1nc(-c2ccco2)cs1` the growth was -26.7% (active). With `CCCOc1ccc(-c2nc(-c3ccc(N)cc3)cs2)cc1` the growth was 110% (inactive). `CC(C)OCCCNCC(=O)Nc1ccc(S(=O)(=O)c2ccc(NC(=O)CNCCCOC(C)C)cc2)cc1` was tested, and the growth was 92.7% (inactive). With `O=C1NC(=O)/C(=C/c2ccc(Cl)cc2Cl)N1` the growth was 130% (inactive). With `CC1C(=NC(=O)c2cnccn2)C(C)C(c2ccc(Cl)cc2)NC1c1ccncc1` (stereo not given) the growth was 92.9% (inactive). `O=C1c2cccc3cccc(c23)C(=O)N1CC#Cc1ccc2c3c(cccc13)C(=O)N(CCO)C2=O` was tested, and the growth was 94.2% (inactive). In the case of `COc1ccc(S(=O)(=O)Nc2cc(Sc3cccc4cccnc34)c(O)c3ccccc23)cc1`, the growth was -39.6% (active). For `CCC(CC)NCCCCCNc1cc(OC)cc2cccnc12`, the growth was 57.8% (inactive). In the case of `COc1ccc2cc(-c3nc4ccccc4s3)c(Cl)nc2c1OC`, the growth was 103% (inactive). For `CCCOC(=O)N[C@H]1CCc2c(Cl)c(OC)c(OC)c(OC)c2-c2ccc(SC)c(=O)cc21`, the growth was -18.6% (active). For `O=S(=O)(Nc1nccs1)c1ccc(Nc2nc(-c3ccncc3)cs2)cc1`, the growth was 101% (inactive). For `CCOC(=O)CCN(CCC(=O)OCC)c1ccccc1`, the growth was 96.6% (inactive). In the case of `C#CCNCCN1C(=O)c2ccc3c4c(ccc(c24)C1=O)C(=O)N(CCNCC#C)C3=O`, the growth was 17.1% (inactive). With `COc1cc2cc(Oc3ccc(NC(=O)Nc4ccc(F)c(C(F)(F)F)c4)cc3)c(C)nc2cc1OCCN1CCOCC1` the growth was -15.6% (active). In the case of `O=C(Nc1ccc(OCc2nnc(-c3ccccc3)o2)c(F)c1)Nc1ccc(Cl)c(Cl)c1`, the growth was 26.3% (inactive). For `CC(C)NCCCNC1=C(Cl)C(=O)c2ccccc2C1=O`, the growth was 34.6% (inactive). In the case of `Cc1ccc(-c2csc(NC(=O)CN3CCN(c4cc5c(cc4F)c(=O)c(C(=O)O)cn5C4CC4)CC3)n2)cc1`, the growth was 3.21% (active).
